The campaign covered roughly 2,500 compounds. About 2,100 (84%) were called active.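 Rule for the calls: active = toxic compounds, whose cell viability fell below 70% of untreated control cells; inactive = the rest.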 The set was probably picked from earlier hits. Not all results are given here. Results with a measured potency or affinity are listed apart.
Experiment: viability of uninfected HEp-2 cells – cell-based, HTS, cytotoxicity control for RSV inhibitor project, dose response (AID 2410);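 note: cells exposed to compound for six days before readout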
Details: HEp-2 viability, luminescence, cytotoxicity counter-screen; series mostly up to 50 µM

SMILES | outcome
COCCN(C(=O)CSc1nnc(-c2ccc(C)c(C)c2)o1)c1c(N)n(CC(C)C)c(=O)[nH]c1=O | inactive
COc1ccc2[nH]c3c(=S)nc[nH]c3c2c1 | inactive
c1ccc(N2CCN(Cc3nc4ccccc4[nH]3)CC2)nc1 | inactive
O=C(OCC(=O)N1CCCC1=O)c1ccc(Cl)cc1[N+](=O)[O-] | inactive
CC(=O)Nc1ccc(NC(=O)C(C)OC(=O)c2ccccc2C(=O)c2ccc(Cl)c([N+](=O)[O-])c2)cc1 (centres undefined) | inactive
COc1ccc(C(=O)NCC(=O)N/N=C/c2c(C)[nH]c3ccccc23)cc1OC | inactive
COc1cc(O)cc(O)c1C(=O)/C=C/c1ccccc1 | inactive
COc1ccc(C(CNC(=S)NCc2ccccc2)N2CCCC2)cc1 (centres undefined) | inactive
COC(=O)C1=C(C)N(Cc2ccccc2)C(=O)N[C@H]1c1ccc(Br)cc1 | inactive
CC(=O)Nc1ccc(C(=O)OCc2ccc(Cl)cc2)cc1 | inactive
COc1cc(/C=N/N=C(\N)c2nonc2N)cc(OC)c1OC | inactive
COc1cccc(/C=N/N=C(\N)c2nonc2N)c1O | inactive
C/C(N)=C(/C#N)C(=O)COc1ncnc2ccccc12 | inactive
C/C(N)=C(/C#N)C(=O)COc1ncnc2ccc(Br)cc12 | inactive
C/C(N)=C(/C#N)C(=O)COC(=O)c1cccc(C)c1O | inactive
Cc1c(NC(=O)CN2C(=O)NC3(CCCCC3C)C2=O)cccc1[N+](=O)[O-] (centres undefined) | inactive
Fc1cccc(Nc2nc(-c3ccncc3)nc3ccccc23)c1 | inactive
COc1ccc(/C(C)=N/NC(=O)CN(c2ccc(OC)cc2)S(=O)(=O)c2ccccc2)cc1 | inactive
Cc1nc2nc(-c3ccccc3)nn2c(C)c1Cl | inactive
O=C(c1cc(-c2ccc(Cl)cc2Cl)on1)N1CCOCC1 | inactive
Cc1ccc(-c2nc(CCN3C(=O)c4ccccc4C3=O)cs2)cc1 | inactive
Cc1ccc2c(n1)sc1c(-c3ccc(Br)cc3)c(C#N)c(N)nc12 | inactive
Nc1ccc(Br)c2c1C(=O)c1ccccc1C2=O | inactive
COc1ccc(N(C)C(=O)C2CCCN2S(=O)(=O)c2cccc3nsnc23)c(OC)c1 (centres undefined) | inactive
COc1ccc(NC(=O)c2cccs2)c([N+](=O)[O-])c1 | inactive
COc1ccccc1CNC(=O)C1CCN(S(=O)(=O)c2cccc3nonc23)CC1 | inactive

SMILES | outcome
C/C(NC(=O)c1cccc(F)c1)=C1/C(=O)C[C@@H]2[C@H]1C2(C)C | inactive
C/C(N)=C(/C#N)C(=O)CN1C(=O)NC(Cc2c[nH]c3ccccc23)C1=O (centres undefined) | inactive
O=C(Nc1ccon1)c1sc2ccccc2c1Cl | inactive
CS(=O)(=O)NNC(=O)c1cc2cc3ccccc3nc2s1 | inactive
O=C(Nc1ccc(Cl)cc1)N1CCc2[nH]c3ccccc3c2C1 | inactive
CCC(=O)Nc1nc(C)c(-c2csc(Nc3ccccn3)n2)s1 | inactive
Cc1cc(Nc2cccc(Cl)c2)nc(-c2ccccc2O)n1 | inactive
Cc1cc(Nc2cccc(F)c2)nc(-c2ccccc2O)n1 | inactive
CC1CCCN(C(=O)COC(=O)c2ccc3[nH]c4c(c3c2)CCCC4)C1 (centres undefined) | inactive
Cc1cccc(C)c1N=Cc1c(O)n(-c2nccs2)c(=O)c2ccccc12 | inactive
COc1ccccc1NCC(=O)Nc1cc(S(=O)(=O)N2CCOCC2)ccc1N1CCOCC1 | inactive
Cc1ccnc(NC(=O)c2cccc(S(=O)(=O)N3CCN(c4ccccc4)CC3)c2)c1 | inactive
O=C(NCc1ccccc1Cl)C1CCN(S(=O)(=O)c2cccc3nonc23)CC1 | inactive
COc1ccc2o/c(=N\O)c(C(=O)Nc3ccccc3OC)cc2c1 | inactive
COc1ccc(C(=O)N/C(=C/c2cccs2)c2nc3ccccc3[nH]2)cc1OC | inactive
CSc1nc(N2CCOCC2)nc2ccc(C)cc12 | inactive
O=C1c2ccccc2C(=O)N1CCCCN(C(=O)c1cc2ccccc2oc1=O)c1ccc(Cl)cc1 | inactive
COc1ccccc1CNC(=O)C(NS(=O)(=O)c1cccc2nsnc12)C(C)C (centres undefined) | inactive
CCC(C)n1ncn(-c2ccc(N3CCN(c4ccc(OCC5COC(Cn6cncn6)(c6ccc(Cl)cc6Cl)O5)cc4)CC3)cc2)c1=O (centres undefined) | inactive
Brc1cnc(N2CCOCC2)nc1N1CCCCC1 | inactive
CCOc1ccc(CNC(=O)CCCn2nc(CC)n3c(cc4occc43)c2=O)cc1 | inactive
N#Cc1ccccc1Cn1c(=O)oc2ccccc21 | inactive
COC(=O)c1ccc(Oc2nc(N3CCCCC3)nc(N3CCOCC3)n2)cc1 | inactive
CCCCNC(=O)CC1N=C2c3ccccc3N=C(SCC(=O)Nc3ccc(OC)cc3)N2C1=O (centres undefined) | inactive
O=C(/C=C/c1ccc(O)c(O)c1)OC1C(O)CC(OC(=O)/C=C/c2ccc(O)c(O)c2)(C(=O)O)CC1O (centres undefined) | inactive
N#Cc1ccccc1NC(=O)c1ccc2c(Cl)c3c(nc2c1)CCCC3 | inactive

SMILES | outcome
CC(=O)N1N=C(c2ccc(C)cc2)OC1c1cccnc1 (centres undefined) | inactive
OCc1cn(-c2ccccc2)nc1-c1ccc(Br)cc1 | inactive
COc1ccc(-c2nn(-c3ccccc3)cc2/C=N/O)cc1 | inactive
O=[N+]([O-])c1ccc(N/N=C/c2ccccc2)cc1 | inactive
CC(Oc1ccc(F)cc1)C(=O)Nc1ccc2ccccc2c1 (centres undefined) | inactive
Cc1c(C)n(C)c2ccc([N+](=O)[O-])cc12 | inactive
O=c1c2sccc2n(Cc2cc(=O)n3ccccc3n2)c(=O)n1-c1ccccc1 | inactive
CN(Cc1nc2ccccc2c(=O)[nH]1)C(=O)c1cc(C2CC2)nn1-c1ccccc1 | inactive
CCN(Cc1nc2ccccc2c(=O)[nH]1)C(=O)c1cc(C2CC2)nn1-c1ccccc1 | inactive
COc1ccccc1/C=C/C(=O)NCC(=O)N/N=C(/C)c1ccc(Cl)cc1 | inactive
Cc1nn2c(-c3ccc(F)cc3)ccnc2c1Br | inactive
CC(=O)c1sc(-c2ccccc2Cl)nc1C | inactive
O=C(Nc1ccon1)c1ccc(N2CCCCC2)c([N+](=O)[O-])c1 | inactive
c1csc(-c2nc3c4ccccc4c4ccccc4c3[nH]2)c1 | inactive
Cc1c(SCCO)c(=O)[nH]c2cc3c(cc12)OCO3 | inactive
O=C(/C=C/c1ccc(O)c(O)c1)O[C@@H]1C[C@](O)(C(=O)O)C[C@@H](O)[C@H]1O | inactive
COc1ccc2cc(CN(CCc3ccccc3)Cc3nnnn3Cc3ccco3)c(=O)[nH]c2c1 | inactive
CCOC(=O)c1c(C)[nH]c(C(=O)COC(=O)C2(C)CC2(Cl)Cl)c1C (centres undefined) | inactive
O=c1nc(Nc2ccc(OCc3ccccc3)cc2)sc2ncccc12 | inactive
Cc1csc(N(C)C(=O)CSc2nnc(COc3ccccc3C)o2)n1 | inactive
COC(=O)c1ccc(NC2c3ncccc3C(=O)N2Cc2cccs2)cc1 (centres undefined) | inactive
Cc1[nH]c2ccccc2c1C(=O)CSc1ccccn1 | inactive
Cc1ccc(Nc2nc(N3CCOCC3)nc(N3CCOCC3)n2)cc1Cl | inactive
CSc1nc2ccc(Nc3nc(N4CCOCC4)nc(N4CCOCC4)n3)cc2s1 | inactive
O=C(c1ccccc1Cl)N1CCN(c2ccccn2)CC1 | inactive
CSc1nnc(Cn2c(=O)sc3ccccc32)n1CCc1ccccc1 | inactive

SMILES | outcome
CCOC(=O)CSc1nnc(CNC(=O)c2ccc([N+](=O)[O-])cc2)n1C | inactive
C#CCOCCOCCOCCNc1nc(N2CCN(C(=O)CCCCCCCCCCNC(=O)[C@@H]([C@H](C)O)n3cc(C)nn3)CC2)nc(N2CCN(C(=O)CCCCCCCCCCNC(=O)[C@@H]([C@H](C)O)n3cc(C)nn3)CC2)n1 | inactive
Cc1ccccc1NC(=O)COC(=O)Cc1ccsc1 | inactive
COc1ccc(S(=O)(=O)N2CCN(CCO)CC2)cc1-c1nnc2c3ccccc3c(C)nn12 | inactive
Cc1cc(N2C(=O)CC(N3CCN(c4ccc(C(=O)c5cccs5)cc4)CC3)C2=O)no1 (centres undefined) | inactive
C/C(=N/OCO/N=C(/C)c1ccc(F)cc1)c1ccc(F)cc1 | inactive
O=c1c(OC2OC(CO)C(O)C(O)C2OC2OC(CO)C(O)C(O)C2OC2OC(CO)C(O)C(O)C2O)c(-c2ccc(O)c(O)c2)oc2cc(O)cc(O)c12 (centres undefined) | inactive
CCC(=O)Nc1ccc(C(=O)OCc2ccccc2Cl)cc1 | inactive
Cc1ccc(-n2c(=O)c3sccc3n(Cc3cc(=O)n4ccccc4n3)c2=O)cc1F | inactive
COc1ccc(Br)cc1/C=C/C(=O)Nc1ccc2ccccc2c1 | inactive
CCOc1cc(/C=N\Nc2nc(Nc3ccccc3)nc(N3CCOCC3)n2)ccc1OC(=O)c1ccco1 | inactive
S=C(NCCc1ccccc1)N/N=C/c1cccc(Cl)c1Cl | inactive
c1ccc2c(c1)OCCc1c-2[nH]c2ccccc12 | inactive
COC(=O)c1ccc(Cn2c(CN3CCOCC3)nc3ccccc3c2=O)o1 | inactive
CCn1c(=NC(=O)c2ccco2)sc2cccc(F)c21 | inactive
CC(=NCc1ccco1)C1=C(O)c2ccccc2C1=O | inactive
Cn1nnc(-c2ccc(OCc3ccccc3F)cc2)n1 | inactive
CC/C(=N\Nc1ccc([N+](=O)[O-])cc1)c1ccccc1 | inactive
COC(=O)c1cc2n3ccccc3c(C)c(-c3ccccc3)c-2c1C(=O)OC | inactive
CCOc1ccc2nc(NC(=O)C(CCSC)NS(=O)(=O)c3cccs3)sc2c1 (centres undefined) | inactive
O=C(CSc1ccccn1)Nc1nc2c(ccc3ccccc32)s1 | inactive
COc1ccc(Cn2c(-c3ccccc3C)nc3c(c(=O)c4ccccc4n3C)c2=O)cc1 | inactive
Cc1ccc(-c2nc3c(c(=O)c4ccccc4n3C)c(=O)n2Cc2ccco2)cc1 | inactive
COCCn1c(-c2cccc(Br)c2)nc2c(c(=O)c3ccccc3n2C)c1=O | inactive
COCCn1c(-c2ccccc2Cl)nc2c(c(=O)c3ccccc3n2C)c1=O | inactive
Nn1c(COc2ccccc2)nc2ccccc2c1=O | inactive
